From PubChem BioAssay (Tox21) come the findings set out here.

A short description of assay [1]: qHTS assay to identify small molecule antagonists of the estrogen related receptor (ERR) signaling pathway from Tox21 library - cell viability counter screen (AID 1224834). Also: nearly all actives have a fitted effect of over 30% in size. Also: potency is read from the fitted curve at half-maximal effect. In outline: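 In this quantitative HTS format, ERR cells receive compounds in DMSO and are incubated for 17.5 h at 37 C. Live-cell protease activity is then detected with CellTiter-Fluor.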
On the technique in general: Quantitative high-throughput screening tests each substance at several concentrations.

In assay [2] the target is Luciferin 4-monooxygenase (Photinus pyralis) (UniProt P08659). As to the kind of experiment: qHTS assay to identify small molecule inhibitors of firefly luciferase (AID 1224835). Also: nearly all actives have a fitted effect of over 25% in size. In a few lines:
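Biochemical qHTS: compounds run as interplate titrations against purified firefly enzyme, with D-luciferin and ATP each at its KM concentration. Light output recorded by CCD imaging.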

Assay [3] is described as follows: qHTS assay to identify small molecule agonists of the constitutive androstane receptor (CAR) signaling pathway - cell viability counter screen (AID 1224836). Also: nearly all actives have a fitted effect of over 45% in size. Also: potency is read from the fitted curve at half-maximal effect. In a few lines: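 Cells were seeded and incubated 4 hrs. Compounds were added across 15 concentrations together with PK11195 at 0.75 uM final. Plates were incubated 23 hrs at 37 C. CellTiter-Fluor was added and fluorescence measured.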

Assay [4] can be described thus: qHTS assay to identify small molecule antagonists of the constitutive androstane receptor (CAR) signaling pathway - cell viability counter screen (AID 1224837). Also: nearly all actives have a fitted effect of over 45% in size. Also: potency is read from the fitted curve at half-maximal effect. In a few lines: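 In quantitative HTS format, compounds at 15 concentrations were applied to HepG2 cells double-transfected with hCAR and CYP2B6-2.2kb under 50 nM CITCO stimulation; live-cell protease activity was read after 23 hr via CellTiter-Fluor.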

Assay [5] concerns the target Nuclear receptor subfamily 1 group I member 3 (Homo sapiens) (UniProt Q14994). As to the kind of experiment: qHTS assay to identify small molecule agonists of the constitutive androstane receptor (CAR) signaling pathway (AID 1224839). Also: nearly all actives have a fitted effect of over 15% in size. Also: potency is read from the fitted curve at half-maximal effect.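 As to activation: HepG2 cells stably carrying human CAR and a CYP2B6 luciferase reporter.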 In a few lines:
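Cells were plated and incubated 4 hrs, then dosed with compounds at 15 concentrations. PK11195 was added to 0.75 uM final. After 24 hrs at 37 C, luciferase luminescence was measured.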

The nature of assay [6]: qHTS assay to identify small molecule antagonists of the estrogen related receptor signaling pathway with the pleiotropic PPARgamma coactivator (PGC) from Tox21 10K library - cell viability counter screen (AID 1224840; active = well fitted cell-killing curve with a large enough effect in the repeat runs, not every such curve was filed as active; also: nearly all actives have a fitted effect of over 40% in size; also: potency is read from the fitted curve at half-maximal effect). In outline: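 Viability counter screen, PGC/ERR cells: 17.5 h compound exposure at 37 C, CellTiter-Fluor fluorescence endpoint.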
A short description of assay [7]: qHTS assay to identify small molecule antagonists of the estrogen related receptor signaling pathway with the pleiotropic PPARgamma coactivator (PGC) from Tox21 10K library (AID 1224841; call rule not given here; also: actives are mostly falling curves and most rising ones were filed inactive; nearly all actives have a fitted effect of over 50% in size; also: potency is read from the fitted curve at half-maximal effect). In outline: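 In the PGC/ERR line, DMSO solutions of test chemicals are pin-delivered to 2,000 cells/well six hours after dispensing. Following eighteen hours' incubation, One-Glo reagent is added and luminescence recorded.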

Assay [8] in a line: qHTS assay to identify small molecule agonists of the estrogen related receptor signaling pathway with the pleiotropic PPARgamma coactivator (PGC) from Tox21 10K library (AID 1224842). Also: nearly all actives have a fitted effect of over 15% in size. Also: potency is read from the fitted curve at half-maximal effect. In a few lines:
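PGC/ERR reporter cell line, 2,000 cells per well, incubated 6 h at 37 C before 23 nL compound in DMSO was added. After 18 h at 37 C, One-Glo luminescence read following 30 min at room temperature.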

A short description of assay [9]: qHTS assay to identify small molecule agonists of H2AX - cell viability counter screen (AID 1224847; calls by dose curve; also: nearly all actives have a fitted effect of over 30% in size; also: potency is read from the fitted curve at half-maximal effect). In outline:
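Cytotoxicity counter screen in wild-type CHO-K1 cells: a 3 hr compound treatment at 37C across 15 concentrations, followed by CellTiter-Glo luminescence to gauge viable cells.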

Assay [10] is described as follows: qHTS assay to identify small molecule antagonists of the estrogen related receptor (ERR) signaling pathway from Tox21 library (AID 1224848). Also: nearly all actives have a fitted effect of over 50% in size. Also: potency is read from the fitted curve at half-maximal effect. In a few lines:
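Quantitative high-throughput format: ERR reporter cells (2,000/well) pre-incubated 6 h, treated 18 h at 37 C with compounds in DMSO alongside positive and negative controls, then read by ONE-Glo luminescence.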

Assay [11] in a line: qHTS assay to identify small molecule agonists of the estrogen related receptor (ERR) signaling pathway from Tox21 library (AID 1224849; calls by dose curve; also: nearly all actives have a fitted effect of over 15% in size). Conditions: ERR reporter cell line, ONE-Glo luciferase, 18 h; at 92.4 µM (top of the series) unless noted. In outline: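 Reporter cells (ERR, NTP source) treated with Tox21 10K compounds 18 h, 37 C. Readout: ONE-Glo luminescence, 30 min RT.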

Assay [12] can be described thus: qHTS RealTime-Glo MT Cell Viability Assay in HepG2 cells - 24 hour (AID 1224867). Also: nearly all actives have a fitted effect of over 50% in size. Also: potency is read from the fitted curve at half-maximal effect. In outline:
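Cell number in HepG2 cultures estimated from NanoLuc luminescence generated by metabolic reduction of a prosubstrate by living cells. The homogeneous, nonlytic format allowed repeated reads at 0, 8, 16, 24, 32 and 40 h of compound exposure.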

Assay [13] in a line: qHTS RealTime-Glo MT Cell Viability Assay in HEK293 cells - 32 hour (AID 1224868). Also: nearly all actives have a fitted effect of over 50% in size. Also: potency is read from the fitted curve at half-maximal effect. In outline:
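Homogeneous bioluminescent viability format in HEK293 cells (600 cells/well). Following 5 h at 37 C/5% CO2, 23 nL compound was pintooled; the signal was measured repeatedly during 40 h incubation.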

Assay [14] is described as follows: A CellTox Green Cytotoxicity Assay to monitor cytotoxicity in HEK293 cells - 0 hour (AID 1224869). Also: nearly all actives have a fitted effect of over 50% in size. In a few lines: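 Homogeneous no-lysis format: HEK293 cell suspension mixed with CellTox Green reagent, seeded, incubated 5 h at 37 C/5% CO2, then dosed by pintool with compound in DMSO.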
In assay [15] the target is Thyrotropin receptor (Homo sapiens) (UniProt P16473). As to the kind of experiment: qHTS assay to identify small molecule agonists of the thyroid stimulating hormone receptor (TSHR) signaling pathway (AID 1224843; calls by dose curve; also: nearly all actives have a fitted effect of over 45% in size). In outline:
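Agonist-mode screen: TSHR HEK293 cells received test chemicals for half an hour at room temperature, then HTRF cAMP detection reagents for one hour prior to fluorescence measurement. Each chemical ran as a 15-concentration series, triplicated.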

A short description of assay [16]: qHTS assay to identify small molecule agonists of the hypoxia (HIF-1) signaling pathway - cell viability counter screen (AID 1224844; calls by dose curve; also: nearly all actives have a fitted effect of over 50% in size). In outline: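 Same wells as the HIF-1 reporter screen; ME-180 cells carrying HRE-bla, 17 hr treatment at 37C; CellTiter-Glo luminescence read after 30 min at room temperature.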
Assay [17] is described as follows: qHTS assay to identify small molecule agonists of H2AX (AID 1224845; active = well fitted activation curve with a large enough effect in the signal ratio in the repeat runs, not every such curve was filed as active; the % refers to the signal ratio). In a few lines:
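Wild-type CHO-K1 cells, plated overnight, exposed 3hr at 37C to 15 concentrations (0.76% DMSO final). Lysed, then HTRF anti-pH2AX (S139) cryptate and anti-H2AX-d2 antibodies, 24 hr room temperature; 665/620 nm emission read.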

Assay [18] in a line: qHTS assay to identify small molecule agonists of the hypoxia (HIF-1) signaling pathway (AID 1224846; active = well fitted activation curve with a large enough effect in the signal ratio in the repeat runs, not every such curve was filed as active; the % refers to the signal ratio). In outline: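 In ME-180 cells bearing an HRE-bla construct, 17 h treatment with DMSO-dissolved compounds at 37C was followed by CCF4-AM loading to quantify reporter induction.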
Assay [19] has as its target Nuclear receptor subfamily 1 group I member 3 (Homo sapiens) (UniProt Q14994). As to the kind of experiment: qHTS assay to identify small molecule antagonists of the constitutive androstane receptor (CAR) signaling pathway (AID 1224838). Also: nearly all actives have a fitted effect of over 40% in size. In outline:
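CITCO-stimulated (50 nM final) HepG2 cells stably transfected with hCAR and CYP2B6-2.2kb luciferase were exposed to compounds at 15 concentrations for 24 h at 37 C/5% CO2. A luciferase reagent was added and luminescence recorded after 30 min.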

A number with no mark means an inactive call. Results filed as inconclusive are left out. Activity calls are given as the source filed them. Unless noted, calls follow the shape of the dose curve; as a rule, active = well fitted curve in the direction sought with a large enough effect in the repeat runs; inconclusive = weak or mixed curves; inactive = no such curve, though single readings can be large; an effect the other way counts as inactive or inconclusive.
% is scaled to controls: 0 for no effect and ±100 for the full control effect.

Chain of Nuclear receptor subfamily 1 group I member 3 (Homo sapiens) (Q14994 whole entry, looked up): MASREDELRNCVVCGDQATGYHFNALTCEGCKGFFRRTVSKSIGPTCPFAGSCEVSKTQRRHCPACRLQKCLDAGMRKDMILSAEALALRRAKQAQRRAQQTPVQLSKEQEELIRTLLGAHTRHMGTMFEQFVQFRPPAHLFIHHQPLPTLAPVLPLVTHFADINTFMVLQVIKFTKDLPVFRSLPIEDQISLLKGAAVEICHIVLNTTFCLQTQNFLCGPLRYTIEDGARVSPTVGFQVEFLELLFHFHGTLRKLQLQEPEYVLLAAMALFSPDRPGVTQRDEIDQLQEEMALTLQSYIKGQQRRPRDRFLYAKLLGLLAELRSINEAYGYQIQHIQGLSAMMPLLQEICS
Chain of Luciferin 4-monooxygenase (Photinus pyralis) (P08659 whole entry, looked up): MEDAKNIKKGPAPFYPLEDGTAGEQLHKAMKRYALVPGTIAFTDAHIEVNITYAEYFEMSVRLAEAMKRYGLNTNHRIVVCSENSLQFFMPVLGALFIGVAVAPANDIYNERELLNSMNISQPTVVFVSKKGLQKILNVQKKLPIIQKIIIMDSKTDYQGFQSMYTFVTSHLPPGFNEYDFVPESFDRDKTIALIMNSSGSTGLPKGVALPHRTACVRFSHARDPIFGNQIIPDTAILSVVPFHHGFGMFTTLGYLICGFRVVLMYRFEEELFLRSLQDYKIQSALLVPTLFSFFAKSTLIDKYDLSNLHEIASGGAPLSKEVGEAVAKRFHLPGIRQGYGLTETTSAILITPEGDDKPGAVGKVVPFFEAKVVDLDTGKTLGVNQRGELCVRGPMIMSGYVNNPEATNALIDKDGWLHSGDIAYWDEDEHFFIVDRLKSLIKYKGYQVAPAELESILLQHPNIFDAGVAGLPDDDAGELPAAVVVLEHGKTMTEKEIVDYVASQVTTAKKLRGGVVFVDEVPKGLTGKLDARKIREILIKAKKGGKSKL
Chain of Thyrotropin receptor (Homo sapiens) (P16473 whole entry, looked up): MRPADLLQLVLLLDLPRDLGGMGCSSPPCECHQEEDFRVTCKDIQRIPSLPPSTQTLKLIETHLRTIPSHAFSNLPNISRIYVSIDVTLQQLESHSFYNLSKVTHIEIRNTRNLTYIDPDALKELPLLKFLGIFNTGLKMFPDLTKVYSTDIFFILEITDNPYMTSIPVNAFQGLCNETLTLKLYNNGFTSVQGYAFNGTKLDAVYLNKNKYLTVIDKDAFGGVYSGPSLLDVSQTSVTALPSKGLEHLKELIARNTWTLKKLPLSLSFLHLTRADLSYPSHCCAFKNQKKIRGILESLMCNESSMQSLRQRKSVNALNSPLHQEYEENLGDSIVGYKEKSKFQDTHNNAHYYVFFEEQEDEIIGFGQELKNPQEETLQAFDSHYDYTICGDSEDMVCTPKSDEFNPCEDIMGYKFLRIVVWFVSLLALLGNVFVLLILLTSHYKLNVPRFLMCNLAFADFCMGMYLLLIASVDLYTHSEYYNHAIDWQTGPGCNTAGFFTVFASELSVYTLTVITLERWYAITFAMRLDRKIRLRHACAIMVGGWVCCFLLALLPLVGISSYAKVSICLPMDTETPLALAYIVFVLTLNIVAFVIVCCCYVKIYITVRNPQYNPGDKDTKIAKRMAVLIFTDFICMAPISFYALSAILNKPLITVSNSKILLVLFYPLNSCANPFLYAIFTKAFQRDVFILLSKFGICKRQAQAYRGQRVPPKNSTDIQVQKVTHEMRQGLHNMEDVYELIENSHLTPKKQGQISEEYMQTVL

Regarding `IC(I)=C(I)I`, the Potency in [1] was 27.3 µM (active); in assay [3], 30.6 µM (active); in assay [4], 27.3 µM (active); in assay [6], 24.3 µM (active); in assay [7] it was 21.7 µM (active); in assay [9], 31.8 µM (active). Further, the results for the Potency in assay [10], in assay [12] and in assay [13] were 19.3 µM (active), 0.549 µM (active) and 6.92 µM (active), respectively. The Potency result in assay [2], in assay [5], in [8] and in assay [14] was “inactive” in each case. The activity change, positive = activation in assay [11] is -75.2%.

Turning to `CC(=O)C(C)(C)C`, the Potency result in [1], in assay [2], in [3], in assay [4], in [5] and in assay [6] was “inactive” each time. Further, the Potency result in [7], in [8], in [15], in assay [16], in assay [17] and in assay [9] was “inactive” each time. The Potency entry in assay [10], in assay [12], in assay [13] and in assay [14] was “inactive” each time. For the same compound, in assay [18], the compound was classed as inactive. In addition, the activity change, positive = activation in [11] is -0.0388%.

Regarding `CC(Cl)C(C)Cl` (stereo unspecified), the Potency entry in [1], in [2], in assay [3], in [4], in assay [6] and in assay [7] was “inactive” throughout. Also, the Potency entry in [8], in [16], in [17], in [9], in assay [10] and in assay [12] was “inactive” throughout. The Potency entry in [13] and in assay [14] was “inactive” throughout. Further, in [18], the result was inactive. The activity change, positive = activation in assay [11] is 0.315%.

As for `C[C@@H]1CC[C@H]2[C@@H](C)C(=O)O[C@@H]3O[C@@]4(C)CC[C@@H]1[C@]32OO4`, the Potency result in assay [1], in [2], in assay [3], in assay [4], in assay [19] and in assay [6] was “inactive” each time. In addition, the Potency result in assay [8], in [15], in [16], in assay [9], in assay [12] and in assay [13] was “inactive” throughout. Moreover, the Potency entry in [14] was “inactive”. Besides, the values for the Potency in assay [7] and in assay [10] were 1.88 µM (active) and 0.944 µM (active), respectively. Further, the compound was classed as inactive in assay [18]. Besides, the activity change, positive = activation in assay [11] is -38.3% [at 42.5 µM].

For `O=C(O)C(F)(F)C(F)(F)C(F)(F)C(F)(F)C(F)(F)C(F)(F)C(F)(F)C(F)(F)C(F)(F)C(F)(F)F`, the Potency result in assay [1], in [2], in assay [3], in assay [4], in assay [19] and in assay [6] was “inactive” in each case. The Potency result in [7], in assay [17], in [9], in assay [10], in assay [12] and in assay [13] was “inactive” throughout. Also, the Potency result in [14] was “inactive”. For the same compound, the Potency in assay [8] is 57.9 µM (active). Moreover, in assay [18], the compound was classed as inactive. In addition, in assay [11], the activity change, positive = activation was 8.05%.

`COCC(C)N(C(=O)CCl)c1c(C)csc1C` (stereo unspecified): the Potency entry in [1], in assay [2], in assay [3], in assay [4], in assay [6] and in assay [8] was “inactive” each time. In addition, the Potency result in assay [16], in assay [17], in assay [9], in [12], in assay [13] and in assay [14] was “inactive” each time. For the same compound, the Potency in assay [7] was 21.7 µM (active); in assay [10] it was 27.3 µM (active). The compound was classed as inactive in assay [18]. Besides, in assay [11], the activity change, positive = activation is -54.8%.

Take `COc1ccc(-c2ccccc2)cc1NNC(=O)OC(C)C`: the Potency in assay [1] is 63.7 µM (active); in assay [5], 63.7 µM (active); in assay [7], 35.8 µM (active); in assay [10] it was 31.9 µM (active); in assay [13], 51 µM (active). The Potency entry in [2], in assay [3], in assay [4], in [8], in [16] and in [17] was “inactive” each time. In assay [14], the Potency result was “inactive”. Besides, the outcome in assay [18] was inactive. Besides, in [11], the activity change, positive = activation was -62.9%.
